Results on 40 compounds are retold here after PubChem BioAssay (Tox21).

Each structure is given as a SMILES string. Values joined by “and” are separate entries in the source; they are usually repeats but may differ in a detail not shown here. Identical values can stand only once. Records with an inconclusive call do not appear. Entries that show only a call come without a potency. More than one record can exist for a structure, and the calls need not agree. Active and inactive are the calls of the source. Calls follow the shape of the dose curve; as a rule, active = well fitted activation curve with a large enough effect in the repeat runs; inconclusive = weak or mixed curves; inactive = flat fitted curve, though single readings scatter.
Potency is read from the fitted curve at half-maximal effect.

The assay is described as follows: A CellTox Green Cytotoxicity Assay to monitor cytotoxicity in HepG2 cells - 40 hour (AID 1224879). Also: nearly all actives have a fitted effect of over 40% in size. To be noted: CellTox Green fluorescence; series mostly up to 76.8 µM. The source says:
National Center for Advancing Translational Sciences [NCATS]
NIH Chemical Genomics Center [NCGC]
U.S. Environmental Protection Agency [EPA]
National Institutes of Environmental Health Sciences [NIEHS]
National Toxicology Program [NTP]
Cell-based models are critical for drug discovery. Determining the natural cytotoxic effects resulting from test compounds is an essential research activity. A CellTox Green Cytotoxicity Assay to monitor cytotoxicity in real time of continues cell culture during 40 hours of the compound treatment was used to screen Tox21 10K library compounds in HepG2 cells. CellTox Green Cytotoxicity Assay is a nonlytic, homogeneous, biofluorescent method to measure cytotoxicity in cell culture after experimental manipulation. The assay system uses a proprietary asymmetric cyanine dye that is excluded from viable cells but preferentially stains the dead cell's DNA. […] Viable cells produce no appreciable increases in fluorescence. Therefore, the fluorescence signal produced by the binding interaction with dead cell DNA is proportional to cytotoxicity.
The mixture of HepG2 cell suspension and reagents were dispensed at 600cells/6 ul/well in 1536-well tissue culture treated black solid bottom plates using a Multidrop dispenser. After the assay plates were incubated at a 37 C/5% CO2 incubator for 5 hours, 23 nL of compounds dissolved in DMSO, positive and negative controls was transferred to the assay plate by a pintool work station. The plates were incubated at 37 C for 40 hours. The fluorescence intensity were measured at 0h, 8h, 16h, 24h, 32h and 40h time points using ViewLux plate reader during compound treatment.
`Cc1cc(=O)oc2cc(O)ccc12`: the Potency result is “inactive”. With `CC1(C)O[C@@H]2C[C@H]3[C@@H]4CCC5=CC(=O)C=C[C@]5(C)[C@@]4(F)[C@@H](O)C[C@]3(C)[C@]2(C(=O)CO)O1`, the Potency entry was “inactive”. Next, `C=CCc1ccc(O)c(OC)c1`: “inactive”; `C1=CC2C3C=CC(C3)C2C1` (stereo not given): “inactive”. In the case of `Nc1ccc2c(c1)CN1C(=O)c3ccccc3C1=N2` it was 10.4 µM (active); in that of `CC(=O)Nc1c(I)c(NC(C)=O)c(I)c(C(=O)O)c1I`, “inactive”. For `CCN(Cc1c(F)cccc1Cl)c1c([N+](=O)[O-])cc(C(F)(F)F)cc1[N+](=O)[O-]`, the Potency entry is “inactive”.

On to `O=C1OC2(c3ccccc31)c1cc(Br)c(O)c(Br)c1Oc1c2cc(Br)c(O)c1Br`, for which the Potency was 5.58 µM (active) and 14.2 µM (active) and 23.9 µM (active). Regarding `Cc1c(C(=O)O)c(O)cc2c1C(=O)c1c(O)c([C@@H]3O[C@H](CO)[C@@H](O)[C@H](O)[C@H]3O)c(O)c(O)c1C2=O`, the Potency result is “inactive”. Next, `CC(=O)CC(c1ccccc1)c1c(O)c2ccccc2oc1=O` (stereo not given): “inactive”; `CN1CCc2cccc3c2[C@H]1Cc1ccc(O)c(O)c1-3`: 49.5 µM (active) and 18.3 µM (active) and inactive; `C/C=C/C=C/C(=O)O`: “inactive”. `CCOC(N)=O`: the Potency entry is “inactive”. Take `Cn1c(=O)c2c(ncn2C)n(C)c1=O`: the Potency entry was “inactive”. In the case of `CC(C)c1c(C(=O)Nc2ccccc2)c(-c2ccccc2)c(-c2ccc(F)cc2)n1CC[C@@H](O)C[C@@H](O)CC(=O)O` it was 4.21 µM (active) and 5.13 µM (active) and 7.56 µM (active); in that of `OC[C@H]1O[C@H](O[C@]2(CCl)O[C@H](CCl)[C@@H](O)[C@@H]2O)[C@H](O)[C@@H](O)[C@H]1Cl`, “inactive”.

For the compound `CCCCC(CC)C(=O)O` (stereo not given), the Potency result was “inactive”.

`C1CCC(C(CC2CCCCN2)C2CCCCC2)CC1` (stereo not given): the Potency was 5.35 µM (active). In the case of `NS(=O)(=O)c1cc2c(cc1Cl)NCNS2(=O)=O` it was “inactive”. In the case of `CCCCCCCCCCCCCCCC[N+](C)(C)Cc1ccccc1` it was 20.1 µM (active) and 14 µM (active) and 10.7 µM (active); in that of `CC1(C)S[C@@H]2[C@H](NC(=O)[C@H](N)c3ccccc3)C(=O)N2[C@H]1C(=O)O`, “inactive”; in that of `COc1ccc(C(Cl)=C(c2ccc(OC)cc2)c2ccc(OC)cc2)cc1`, “inactive”. In the case of `NC(=O)n1c(O)c(C(=O)c2cccs2)c2cc(Cl)ccc21` it was “inactive”. With `Oc1ccccc1`, the Potency result was “inactive”. Next, `CCCCNC(=O)NS(=O)(=O)c1ccc(C)cc1`: “inactive”. In the case of `NC1CCCCC1` it was “inactive”; in that of `F[B-](F)(F)F`, “inactive and 39.5 µM (active)”. As for `O=C1O[C@H]([C@@H](O)CO)C(O)=C1O`, the Potency result was “inactive”. In the case of `CN[C@H]1CC[C@@H](c2ccc(Cl)c(Cl)c2)c2ccccc21` it was 16.9 µM (active); in that of `O=C(Nc1ncc([N+](=O)[O-])s1)c1cccs1`, “inactive”; in that of `CCc1nc(N)nc(N)c1-c1ccc(Cl)cc1`, “inactive”.

On to `O=c1[nH]cnc2c1ncn2[C@H]1CC[C@@H](CO)O1`, for which the Potency result was “inactive”. Regarding `O=S1(=O)OC(c2ccc(O)cc2)(c2ccc(O)cc2)c2ccccc21`, the Potency entry was “inactive”. In the case of `CN(C)CCOC(C)(c1ccccc1)c1ccccn1` (stereo not given) it was “inactive”; in that of `CN(C)C(=O)Nc1ccc(Cl)c(Cl)c1`, “inactive”.

Regarding `CCCCCCc1ccc(O)cc1O`, the Potency is 49.1 µM (active) and 38.9 µM (active) and 19 µM (active). Next, `NC(=O)c1cccnc1`: “inactive”; `Nc1ccc(O)c([N+](=O)[O-])c1`: “inactive”; `Cc1cc(C)nc(NS(=O)(=O)c2ccc(N)cc2)n1`: “inactive”.

Consider `CCCc1cc(=O)[nH]c(=S)[nH]1`, for which the Potency result is “inactive”.
